From the supplement of paper PMC10849652
Targets with a hit are over-represented here; the source holds about 8,800 in all. About 0.5% of all pairs of compound and target were hits.

Key:
Test in all cases: log2 fold change, soluble protein after heating vs DMSO (PISA); higher = thermal stabilisation; K562 lysate, 10 uM; active = over 0.2 and 3.5 SD of the protein, either way, in both replicates (recomputed)
nilotinib = compound: Cc1cn(-c2cc(NC(=O)c3ccc(C)c(Nc4nccc(-c5cccnc5)n4)c3)cc(C(F)(F)F)c2)cn1 [nilotinib]
Summary of the method: (§1)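 Values give the log-two fold change in thermal stability against solvent controls, from duplicates. Crude K562 extract at 1 mg/mL protein, made by dounce homogenisation in PBS pH 7.4 with 1 mM MgCl2, was treated with 10 μM compound for 30 min. After 3 min heating across 48°C-58°C, aliquots were pooled, adjusted to 0.5% NP-40 at 4°C and centrifuged at 21,000xg for 90 min. The supernatant was measured by TMTpro 16plex LC-MS/MS with channel sums equalised.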

[1] = compound: Cc1nc(Nc2n[nH]c3c2CN(C(=O)N[C@H](CN(C)C)c2ccccc2)C3(C)C)c2sccc2n1
Summary of the method: as §1

dasatinib = compound: Cc1nc(Nc2ncc(C(=O)Nc3c(C)cccc3Cl)s2)cc(N2CCN(CCO)CC2)n1 [dasatinib]
Summary of the method: as §1

[2] = compound: Cc1ncc(-c2ccnc(Nc3ccc(S(C)(=O)=O)cc3)n2)n1C(C)C
Summary of the method: as §1

[3] = compound: Cn1cc(-c2ccc3c(c2)CCN3C(=O)Cc2cccc(C(F)(F)F)c2)c2c(N)ncnc21
Summary of the method: as §1

quisinostat = compound: Cn1cc(CNCC2CCN(c3ncc(C(=O)NO)cn3)CC2)c2ccccc21 [quisinostat]
Summary of the method: as §1

tipifarnib = compound: Cn1cncc1[C@@](N)(c1ccc(Cl)cc1)c1ccc2c(c1)c(-c1cccc(Cl)c1)cc(=O)n2C [tipifarnib]
Summary of the method: as §1

[4] = compound: NC(=O)Nc1cc(-c2cccc(F)c2)sc1C(=O)N[C@H]1CCCNC1
Summary of the method: as §1

[5] = compound: NC(=O)c1cnc(N[C@@H]2CCCC[C@@H]2N)nc1Nc1cccc(-n2nccn2)c1
Summary of the method: as §1

[6] = compound: NC1(c2ccc(-c3nc4ccn5c(=O)[nH]nc5c4cc3-c3ccccc3)cc2)CCC1
Summary of the method: as §1

[7] = compound: NCC(=O)Nc1ccc(-n2nc(C(F)(F)F)cc2-c2ccc3c(ccc4ccccc43)c2)cc1
Summary of the method: as §1

vorinostat = compound: O=C(CCCCCCC(=O)Nc1ccccc1)NO [vorinostat]
Summary of the method: as §1

silmitasertib = compound: O=C(O)c1ccc2c(c1)nc(Nc1cccc(Cl)c1)c1ccncc12 [silmitasertib]
Summary of the method: as §1

[8] = compound: O=C1NC(=O)C(c2cnc3ccccn23)=C1c1cn2c3c(cc(F)cc13)CN(C(=O)N1CCCCC1)CC2
Summary of the method: as §1

entospletinib = compound: c1cn2cc(-c3ccc4cn[nH]c4c3)nc(Nc3ccc(N4CCOCC4)cc3)c2n1 [entospletinib]
Summary of the method: as §1

Measured: log2 fold change

PWP2 (UniProt Q15269)
active: vorinostat -0.547
inactive: nilotinib 0.016 | [1] -0.006 | dasatinib -0.033 | [2] -0.032 | [3] -0.023 | quisinostat -0.056 | tipifarnib 0.004 | [4] 0.036 | [5] -0.022 | [6] 0.011 | [7] 0.007 | silmitasertib 0.029 | [8] -0.014 | entospletinib 0.019

PMPCA (UniProt Q10713)
active: dasatinib 0.672
inactive: nilotinib 0.005 | [1] 0.052 | [2] 0 | [3] -0.017 | quisinostat -0.041 | tipifarnib 0.187 | [4] -0.013 | [5] -0.009 | [6] 0.003 | [7] 0.031 | vorinostat 0.033 | silmitasertib -0.044 | [8] 0.003 | entospletinib -0.019

PTPN23 (UniProt Q9H3S7)
inactive: nilotinib -0.003 | [1] -0.029 | dasatinib -0.034 | [2] -0.002 | [3] 0.01 | quisinostat 0.002 | tipifarnib 0 | [4] 0.024 | [5] 0.025 | [6] 0.005 | [7] -0.011 | silmitasertib -0.007 | [8] 0 | entospletinib 0.009
active: vorinostat -0.266

POLD1 (UniProt P28340)
UniProt P28340, sequence (P28340 whole entry, looked up): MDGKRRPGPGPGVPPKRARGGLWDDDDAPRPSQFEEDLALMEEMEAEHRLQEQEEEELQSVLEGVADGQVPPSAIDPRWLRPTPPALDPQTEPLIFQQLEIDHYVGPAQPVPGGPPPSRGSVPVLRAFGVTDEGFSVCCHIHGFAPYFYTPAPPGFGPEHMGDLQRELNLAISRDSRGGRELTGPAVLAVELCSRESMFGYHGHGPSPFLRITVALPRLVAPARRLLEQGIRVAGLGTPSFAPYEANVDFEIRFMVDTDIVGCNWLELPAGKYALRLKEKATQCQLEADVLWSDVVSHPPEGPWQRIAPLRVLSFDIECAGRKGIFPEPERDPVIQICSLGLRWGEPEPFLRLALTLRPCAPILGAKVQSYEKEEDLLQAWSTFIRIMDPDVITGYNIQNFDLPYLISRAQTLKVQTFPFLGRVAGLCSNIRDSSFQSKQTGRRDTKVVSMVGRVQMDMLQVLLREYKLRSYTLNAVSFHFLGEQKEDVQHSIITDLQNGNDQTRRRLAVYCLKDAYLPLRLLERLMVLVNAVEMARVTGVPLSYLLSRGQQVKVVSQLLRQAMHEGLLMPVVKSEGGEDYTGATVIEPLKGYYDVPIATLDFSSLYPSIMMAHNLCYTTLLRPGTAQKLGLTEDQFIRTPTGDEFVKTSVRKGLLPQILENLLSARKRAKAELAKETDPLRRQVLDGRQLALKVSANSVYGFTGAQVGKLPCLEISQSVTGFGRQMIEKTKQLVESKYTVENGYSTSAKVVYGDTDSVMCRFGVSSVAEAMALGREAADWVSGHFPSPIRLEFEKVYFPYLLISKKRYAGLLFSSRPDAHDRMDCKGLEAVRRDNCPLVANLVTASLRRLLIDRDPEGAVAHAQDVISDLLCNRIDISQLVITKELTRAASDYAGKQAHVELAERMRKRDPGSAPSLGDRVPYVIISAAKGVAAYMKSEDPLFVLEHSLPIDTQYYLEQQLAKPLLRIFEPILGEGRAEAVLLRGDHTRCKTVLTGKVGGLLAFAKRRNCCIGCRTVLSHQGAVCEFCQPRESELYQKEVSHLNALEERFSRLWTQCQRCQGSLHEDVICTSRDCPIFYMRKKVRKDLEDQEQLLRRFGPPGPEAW
inactive: nilotinib 0.029 | [1] -0.004 | dasatinib -0.023 | [2] -0.011 | [3] 0.011 | quisinostat 0.01 | tipifarnib -0.011 | [4] 0.015 | [5] 0.006 | [6] 0.003 | [7] 0.016 | silmitasertib 0.016 | [8] 0.005 | entospletinib -0.009
active: vorinostat -0.245

PGPEP1 (UniProt Q9NXJ5)
active: vorinostat -0.526
inactive: nilotinib 0.018 | [1] 0.019 | dasatinib -0.067 | [2] 0.07 | [3] 0.011 | quisinostat 0.041 | tipifarnib -0.006 | [4] -0.033 | [5] -0.03 | [6] 0.033 | [7] 0 | silmitasertib 0.009 | [8] 0.012 | entospletinib -0.049

PDXK (UniProt O00764)
UniProt O00764, sequence (O00764 whole entry, looked up): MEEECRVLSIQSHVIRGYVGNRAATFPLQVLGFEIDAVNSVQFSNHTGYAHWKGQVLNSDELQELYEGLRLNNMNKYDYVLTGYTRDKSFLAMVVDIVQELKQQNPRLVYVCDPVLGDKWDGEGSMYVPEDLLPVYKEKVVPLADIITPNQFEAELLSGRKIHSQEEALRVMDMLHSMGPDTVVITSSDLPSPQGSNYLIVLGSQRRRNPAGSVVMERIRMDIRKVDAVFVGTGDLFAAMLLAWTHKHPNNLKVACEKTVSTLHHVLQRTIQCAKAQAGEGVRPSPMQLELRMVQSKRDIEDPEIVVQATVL
inactive: nilotinib 0.123 | [1] -0.031 | dasatinib 0.005 | [2] 0.055 | [3] -0.003 | quisinostat -0.03 | tipifarnib 0.012 | [4] -0.008 | [5] -0.008 | [6] -0.023 | [7] -0.005 | vorinostat 0.073 | silmitasertib -0.008 | [8] 0.026 | entospletinib -0.009

PRKCSH (UniProt P14314)
inactive: nilotinib 0.01 | [1] 0.016 | dasatinib 0.037 | [2] 0.041 | [3] -0.003 | quisinostat 0.088 | tipifarnib 0.008 | [4] -0.006 | [5] -0.004 | [6] 0.036 | [7] 0.002 | vorinostat 0.141 | silmitasertib -0.015 | [8] -0.001 | entospletinib 0.001

PTGES2 (UniProt Q9H7Z7)
inactive: nilotinib 0.446 | [1] -0.044 | dasatinib 0.01 | [2] -0.019 | [3] 0.015 | quisinostat -0.046 | tipifarnib -0.057 | [4] -0.012 | [5] -0.056 | [6] -0.078 | [7] -0.175 | vorinostat -0.197 | silmitasertib 0.304 | [8] 0.12 | entospletinib 0.085

PRKCB isoform 2 (UniProt P05771)
inactive: nilotinib -0.014 | dasatinib -0.06 | [2] -0.093 | [3] -0.007 | quisinostat 0.017 | tipifarnib -0.038 | [5] 0.181 | [6] -0.037 | [7] 0.046 | vorinostat -0.145 | silmitasertib 0.012 | [8] -0.164 | entospletinib 0.004
active: [1] 0.256 | [4] -0.416

PFKFB2 (UniProt O60825)
active: vorinostat -0.39
inactive: nilotinib -0.04 | [1] 0.011 | dasatinib 0.017 | [2] -0.043 | [3] 0.014 | quisinostat 0.024 | tipifarnib -0.011 | [4] -0.046 | [5] -0.003 | [6] -0.009 | [7] -0.007 | silmitasertib 0.033 | [8] 0.026 | entospletinib 0.018

POLR2M (UniProt P0CAP2)
inactive: nilotinib -0.033 | [1] -0.014 | dasatinib -0.032 | [2] 0.012 | [3] -0.056 | quisinostat -0.015 | tipifarnib 0.007 | [4] 0.012 | [5] 0.002 | [6] 0.014 | [7] 0.034 | vorinostat 0 | silmitasertib -0.029 | [8] -0.027 | entospletinib 0.076

PFN1 (UniProt P07737)
UniProt P07737, sequence (P07737 whole entry, looked up): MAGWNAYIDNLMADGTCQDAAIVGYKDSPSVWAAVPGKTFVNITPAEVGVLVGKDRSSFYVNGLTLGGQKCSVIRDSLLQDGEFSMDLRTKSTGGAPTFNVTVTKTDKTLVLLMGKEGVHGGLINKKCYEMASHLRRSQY
inactive: nilotinib -0.002 | [1] 0.002 | dasatinib 0.022 | [2] -0.008 | [3] -0.006 | quisinostat 0.008 | tipifarnib 0.03 | [4] -0.018 | [5] -0.018 | [6] 0.014 | [7] -0.006 | vorinostat 0.083 | silmitasertib -0.004 | [8] -0.014 | entospletinib 0.006

QKI (UniProt Q96PU8)
inactive: nilotinib -0.053 | [1] 0.006 | dasatinib -0.02 | [2] 0.062 | [3] -0.038 | quisinostat -0.013 | tipifarnib -0.024 | [4] 0.055 | [5] -0.005 | [6] -0.008 | [7] -0.008 | vorinostat -0.147 | silmitasertib 0.021 | [8] 0.045 | entospletinib 0.007

PIK3C3 (UniProt Q8NEB9)
UniProt Q8NEB9, sequence (Q8NEB9 whole entry, looked up): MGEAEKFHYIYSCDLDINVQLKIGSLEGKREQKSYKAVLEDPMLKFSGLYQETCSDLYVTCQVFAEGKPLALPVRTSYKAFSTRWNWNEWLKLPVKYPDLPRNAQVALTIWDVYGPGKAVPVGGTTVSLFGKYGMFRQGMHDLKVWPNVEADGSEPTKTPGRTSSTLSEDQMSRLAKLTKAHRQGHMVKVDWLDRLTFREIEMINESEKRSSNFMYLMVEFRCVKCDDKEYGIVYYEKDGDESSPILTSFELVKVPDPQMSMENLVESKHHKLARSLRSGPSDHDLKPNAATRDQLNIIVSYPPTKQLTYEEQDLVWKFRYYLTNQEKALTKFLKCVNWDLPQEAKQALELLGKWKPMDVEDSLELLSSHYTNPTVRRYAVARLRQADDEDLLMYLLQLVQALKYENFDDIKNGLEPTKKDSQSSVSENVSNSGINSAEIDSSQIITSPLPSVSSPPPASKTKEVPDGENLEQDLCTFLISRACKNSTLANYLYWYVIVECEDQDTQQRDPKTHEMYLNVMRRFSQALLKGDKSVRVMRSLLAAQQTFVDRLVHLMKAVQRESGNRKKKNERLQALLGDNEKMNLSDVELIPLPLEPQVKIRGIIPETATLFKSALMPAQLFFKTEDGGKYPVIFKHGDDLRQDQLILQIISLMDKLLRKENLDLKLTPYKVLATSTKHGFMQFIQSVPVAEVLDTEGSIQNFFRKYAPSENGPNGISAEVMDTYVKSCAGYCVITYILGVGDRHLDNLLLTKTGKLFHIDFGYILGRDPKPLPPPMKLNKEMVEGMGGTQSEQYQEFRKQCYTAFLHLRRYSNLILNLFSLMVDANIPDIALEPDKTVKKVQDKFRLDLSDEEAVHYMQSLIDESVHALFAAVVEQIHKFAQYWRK
inactive: nilotinib -0.001 | [1] -0.011 | dasatinib -0.05 | [2] 0.062 | [3] -0.025 | quisinostat -0.022 | tipifarnib -0.054 | [4] 0.027 | [5] 0.04 | [6] -0.008 | [7] -0.04 | vorinostat -0.066 | silmitasertib 0.037 | [8] 0.019 | entospletinib -0.014

PRKCA (UniProt P17252)
inactive: nilotinib -0.008 | [1] 0.227 | dasatinib -0.028 | [2] 0.095 | [3] -0.056 | quisinostat -0.035 | tipifarnib 0 | [4] -0.067 | [6] -0.006 | [7] -0.045 | vorinostat -0.14 | silmitasertib 0.044 | [8] 0.087 | entospletinib 0.018
active: [5] 0.408

PHKB isoform 3 (UniProt Q93100)
active: [4] 0.28 | vorinostat -0.288
inactive: nilotinib -0.007 | [1] 0.121 | dasatinib -0.023 | [2] 0.001 | [3] 0.008 | quisinostat -0.063 | tipifarnib -0.035 | [5] 0.004 | [6] -0.058 | [7] -0.023 | silmitasertib 0.07 | [8] 0.016 | entospletinib 0.023

PDXDC1 (UniProt Q6P996)
active: vorinostat -0.233
inactive: nilotinib 0.058 | [1] 0.064 | dasatinib -0.098 | [2] -0.024 | [3] 0.022 | quisinostat -0.035 | tipifarnib -0.074 | [4] 0.019 | [5] 0.042 | [6] 0.012 | [7] -0.041 | silmitasertib 0.038 | [8] 0.018 | entospletinib -0.019

PKP3 isoform 2 (UniProt Q9Y446)
UniProt Q9Y446, sequence (Q9Y446 whole entry, looked up): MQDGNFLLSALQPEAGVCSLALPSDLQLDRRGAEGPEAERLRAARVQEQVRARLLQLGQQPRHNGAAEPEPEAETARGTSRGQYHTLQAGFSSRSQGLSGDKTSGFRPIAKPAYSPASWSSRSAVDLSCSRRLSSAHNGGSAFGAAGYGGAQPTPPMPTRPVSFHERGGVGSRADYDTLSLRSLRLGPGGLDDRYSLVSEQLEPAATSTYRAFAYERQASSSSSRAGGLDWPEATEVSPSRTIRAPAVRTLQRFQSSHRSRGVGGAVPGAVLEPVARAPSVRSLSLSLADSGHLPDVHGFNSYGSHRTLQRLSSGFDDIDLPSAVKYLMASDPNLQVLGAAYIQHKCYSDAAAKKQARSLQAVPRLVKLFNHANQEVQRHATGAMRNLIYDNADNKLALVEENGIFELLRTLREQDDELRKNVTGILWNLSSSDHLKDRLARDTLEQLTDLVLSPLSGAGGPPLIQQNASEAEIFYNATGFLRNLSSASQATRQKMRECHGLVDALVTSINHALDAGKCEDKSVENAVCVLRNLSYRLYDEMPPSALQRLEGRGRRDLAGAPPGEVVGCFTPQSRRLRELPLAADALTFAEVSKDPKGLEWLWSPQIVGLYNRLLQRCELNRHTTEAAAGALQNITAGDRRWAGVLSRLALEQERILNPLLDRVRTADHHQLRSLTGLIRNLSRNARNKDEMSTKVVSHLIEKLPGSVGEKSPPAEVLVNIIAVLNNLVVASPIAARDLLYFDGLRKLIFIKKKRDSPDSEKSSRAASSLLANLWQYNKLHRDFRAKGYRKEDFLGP
active: vorinostat -0.286
inactive: nilotinib -0.034 | [1] -0.021 | dasatinib 0 | [2] -0.039 | [3] -0.001 | quisinostat -0.012 | tipifarnib 0.007 | [4] -0.051 | [5] -0.021 | [6] 0.02 | [7] -0.021 | silmitasertib -0.043 | [8] -0.063 | entospletinib 0.002

PHLDB1 (UniProt Q86UU1)
active: vorinostat -0.357
inactive: nilotinib -0.035 | [1] -0.012 | dasatinib 0.002 | [2] -0.006 | [3] -0.046 | quisinostat -0.243 | tipifarnib -0.003 | [4] 0.028 | [5] -0.036 | [6] 0.004 | [7] 0.022 | silmitasertib 0.012 | [8] 0.128 | entospletinib 0.008

PTPN6 isoform 4 (UniProt P29350)
inactive: nilotinib -0.002 | [1] -0.028 | dasatinib 0.028 | [2] -0.043 | [3] 0.071 | quisinostat 0.01 | tipifarnib 0.055 | [4] -0.03 | [5] -0.128 | [6] 0.062 | [7] -0.001 | vorinostat -0.039 | silmitasertib 0.078 | [8] 0.006 | entospletinib 0.107

PIK3CB (UniProt P42338)
UniProt P42338, sequence (P42338 whole entry, looked up): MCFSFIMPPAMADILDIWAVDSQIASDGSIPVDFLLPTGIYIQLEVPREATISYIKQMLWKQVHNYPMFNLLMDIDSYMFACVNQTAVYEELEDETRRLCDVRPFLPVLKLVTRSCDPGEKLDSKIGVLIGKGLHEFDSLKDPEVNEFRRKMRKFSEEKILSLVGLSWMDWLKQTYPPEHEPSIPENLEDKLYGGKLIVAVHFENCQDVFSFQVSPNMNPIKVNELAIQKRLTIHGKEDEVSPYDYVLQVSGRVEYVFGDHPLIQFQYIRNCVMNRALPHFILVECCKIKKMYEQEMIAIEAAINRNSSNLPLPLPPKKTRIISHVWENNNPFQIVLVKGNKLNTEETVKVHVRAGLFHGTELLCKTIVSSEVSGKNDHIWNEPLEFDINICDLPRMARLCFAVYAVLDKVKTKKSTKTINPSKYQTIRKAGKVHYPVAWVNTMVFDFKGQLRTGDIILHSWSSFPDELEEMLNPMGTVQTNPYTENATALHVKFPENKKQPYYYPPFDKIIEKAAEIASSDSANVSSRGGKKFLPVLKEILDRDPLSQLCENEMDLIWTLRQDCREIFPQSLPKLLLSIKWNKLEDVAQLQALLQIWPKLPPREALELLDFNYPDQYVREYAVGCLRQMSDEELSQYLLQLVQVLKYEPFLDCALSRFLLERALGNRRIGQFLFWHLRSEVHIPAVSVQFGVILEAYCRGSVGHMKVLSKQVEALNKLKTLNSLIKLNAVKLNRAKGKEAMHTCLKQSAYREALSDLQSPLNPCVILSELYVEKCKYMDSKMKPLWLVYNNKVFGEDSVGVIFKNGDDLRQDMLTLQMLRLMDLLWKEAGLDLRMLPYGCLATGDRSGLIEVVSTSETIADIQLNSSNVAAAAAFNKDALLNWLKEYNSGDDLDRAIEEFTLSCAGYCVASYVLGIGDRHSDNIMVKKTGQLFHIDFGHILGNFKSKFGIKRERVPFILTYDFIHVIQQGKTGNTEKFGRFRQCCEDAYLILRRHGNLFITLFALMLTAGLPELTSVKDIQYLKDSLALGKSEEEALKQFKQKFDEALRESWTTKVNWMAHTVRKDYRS
active: [6] 0.44
inactive: nilotinib 0.015 | [1] 0.021 | dasatinib -0.072 | [2] 0.094 | [3] 0.055 | quisinostat -0.05 | tipifarnib -0.032 | [4] 0.053 | [5] 0.015 | [7] -0.041 | vorinostat -0.395 | silmitasertib 0.321 | [8] -0.046 | entospletinib 0.038
